Compound activity from PubChem BioAssay.
This excerpt belongs to a sample that is enriched for hits.
KDM5B inhibitor: blocks human KDM5B histone demethylase activity; Q9UGL1; KDM5B demethylase, FDH-coupled NADH fluorescence (FDH is formaldehyde dehydrogenase); Potency, µM (series often up to 57.7 µM), usual class: inhibitors; hit rate 2.6% among 220,000; AID 1347165; active means well fitted inhibition curve with a large enough effect; further: 0% is about no effect; nearly all actives have a fitted effect of over 70% in size
Target sequence (Q9UGL1 whole entry, looked up): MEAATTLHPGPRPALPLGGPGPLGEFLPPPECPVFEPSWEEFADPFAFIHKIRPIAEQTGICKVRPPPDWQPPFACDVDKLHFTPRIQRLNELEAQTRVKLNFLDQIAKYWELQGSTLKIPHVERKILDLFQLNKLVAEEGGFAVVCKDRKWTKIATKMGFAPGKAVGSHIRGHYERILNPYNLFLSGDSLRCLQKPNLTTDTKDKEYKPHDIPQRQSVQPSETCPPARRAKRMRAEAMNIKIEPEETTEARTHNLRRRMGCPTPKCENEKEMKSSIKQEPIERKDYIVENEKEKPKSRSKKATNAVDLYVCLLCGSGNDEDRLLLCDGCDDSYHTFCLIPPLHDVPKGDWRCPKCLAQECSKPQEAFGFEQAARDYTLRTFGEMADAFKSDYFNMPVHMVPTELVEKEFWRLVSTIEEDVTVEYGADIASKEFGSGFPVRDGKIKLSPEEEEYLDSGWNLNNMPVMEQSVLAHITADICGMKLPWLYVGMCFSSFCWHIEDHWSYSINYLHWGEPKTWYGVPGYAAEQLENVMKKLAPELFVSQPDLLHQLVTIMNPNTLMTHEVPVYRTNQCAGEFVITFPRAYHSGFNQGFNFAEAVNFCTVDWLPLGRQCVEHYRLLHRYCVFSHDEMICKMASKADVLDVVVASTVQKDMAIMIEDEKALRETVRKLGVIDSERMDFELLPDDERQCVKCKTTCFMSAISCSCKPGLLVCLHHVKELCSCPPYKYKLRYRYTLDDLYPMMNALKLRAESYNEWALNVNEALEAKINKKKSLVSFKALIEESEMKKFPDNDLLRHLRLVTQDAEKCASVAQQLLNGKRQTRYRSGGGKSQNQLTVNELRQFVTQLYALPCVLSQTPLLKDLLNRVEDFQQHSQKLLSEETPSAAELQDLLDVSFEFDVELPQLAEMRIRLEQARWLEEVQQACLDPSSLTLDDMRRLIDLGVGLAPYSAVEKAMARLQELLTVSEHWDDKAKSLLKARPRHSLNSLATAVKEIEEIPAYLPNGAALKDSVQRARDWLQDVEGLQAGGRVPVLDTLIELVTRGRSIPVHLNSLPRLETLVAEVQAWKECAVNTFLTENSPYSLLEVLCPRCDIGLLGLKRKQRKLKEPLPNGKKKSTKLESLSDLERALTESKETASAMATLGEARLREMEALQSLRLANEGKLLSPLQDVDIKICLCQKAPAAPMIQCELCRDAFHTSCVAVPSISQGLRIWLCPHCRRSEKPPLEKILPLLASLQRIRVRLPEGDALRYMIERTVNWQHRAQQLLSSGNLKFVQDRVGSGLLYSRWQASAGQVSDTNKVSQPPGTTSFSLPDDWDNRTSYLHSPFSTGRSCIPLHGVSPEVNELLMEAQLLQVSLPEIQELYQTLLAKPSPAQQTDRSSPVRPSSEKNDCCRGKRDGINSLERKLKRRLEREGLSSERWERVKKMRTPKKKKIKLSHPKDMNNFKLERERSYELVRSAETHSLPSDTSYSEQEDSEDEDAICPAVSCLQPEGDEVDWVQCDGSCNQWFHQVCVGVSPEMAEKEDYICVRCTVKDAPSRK
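Measured: NADH fluorescence change, 30 min, RT. System: KDM5BΔAP 200 nM final, H3K4me3 peptide, α-KG, Fe(II), ascorbate, NAD⁺ plus FDH, pH 7.5 HEPES. Compounds: titrated, 10 min pre-incubation with enzyme.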
* hit, by the source's call; i = inactive. Potency means the concentration at half of the fitted maximal effect.

SMILES	KDM5B inhibitor
Cc1nc(C#N)c(N2CCN(C(=O)CN(C)C3CCCCCC3)CC2)o1	i
COCC(=O)N[C@H]1C[C@@H]2C(=O)N[C@H]3CCN(C(=O)c4cccn4C)[C@@H]3C(=O)N2C1	i
CC(Sc1nnc(-c2ccccc2F)n1C1CC1)c1ccc(F)cc1 (centres undefined)	i
Cn1nc(C(=O)OCC(=O)NCc2ccco2)c2ccccc2c1=O	i
COc1ccccc1-c1ccnc(N[C@H]2CO[C@H]3[C@@H]2OC[C@@H]3NC(=O)COc2ccccc2)n1	22µM*
Cc1cc(NC(=O)c2ccccc2)n(C)n1	i
Cc1ccc(C(=O)N2CCn3c(nn(-c4ccc(Cl)cc4)c3=O)C2)cc1	i
CC(C)c1ccc2cc(C(=O)NCc3ccco3)[nH]c2c1	i
CCCOC(=O)c1ccc(Nc2nc3ccccc3nc2NS(=O)(=O)c2cccc(C)c2)cc1	i
O=C(NC[C@H]1O[C@H](Cc2cc(-c3ccccc3)on2)CC[C@@H]1O)c1ccccc1F	i
CN(C)C[C@@H]1CN(c2ccncn2)C[C@H]1NC(=O)Cn1c(=O)oc2ccccc21	i
CC(NC(=O)CNC(=O)c1cccs1)c1ccncc1 (centres undefined)	i
O=C(CCc1nc2ccccc2s1)NCCc1cccc(F)c1	i
Cc1ccccc1C1CC(=O)NC2=C1C(=O)CC(C)(C)C2 (centres undefined)	i
CCN(C(=O)C(=O)c1c[nH]c2ccccc12)c1cccc(Cl)c1	i
c1cc(-c2cc(-c3ccc4cn[nH]c4c3)cn3cncc23)ccn1	i
CNc1sc(C(C)=O)cc1C	i
Cc1cccc(C)c1NC(=O)COC(=O)c1ccc2c(c1)NC(=O)C(C)S2 (centres undefined)	i
O=S(=O)(NCC1(c2ccccc2)CC1)c1cc(F)ccc1F	i
CCC(C(=O)Nc1ccc(C)c(OCc2cc(=O)n3ccc(C)cc3n2)c1)c1ccccc1 (centres undefined)	i
CCOc1ccccc1C(=O)NC1CCN(c2cc(-c3ccc(Cl)cc3)[nH]n2)CC1	i
Cc1cc(NC(=O)CN2CCN(C(=O)c3ccc(C)c(F)c3)CC2)no1	i
COc1cccc(-c2ccc(-c3nc(C4CCOC4)no3)o2)c1 (centres undefined)	i
C=CCNC(=O)NC(=O)CN(Cc1ccccc1)CC(C)C(=O)OC (centres undefined)	i
Cc1cc(C(=O)OC(C)C(=O)Nc2ccc(F)cc2Cl)c(C)o1 (centres undefined)	i
SMILES	KDM5B inhibitor
Cc1noc(C)c1CS(=O)(=O)c1ccc(F)cc1	i
CCCCS(=O)(=O)N1CCCC2(C1)Nc1cccnc1NC2=NCc1ccccc1 (centres undefined)	28µM*
Cc1ccc(-c2nnc([C@H]3CCN(Cc4ccc(S(C)(=O)=O)cc4)C3)o2)cc1	i
O=C(COCc1nc2ccccc2c(=O)[nH]1)Nc1nc(-c2ccc3c(c2)CCC3)cs1	i
CCc1ccc(NC(=O)c2cnc(N3CCOCC3)c3ccccc23)cc1	i
CCN(CC)c1cc(CCC(=O)O)ccn1	i
Cc1ccc(-c2cc3c(=O)n(CCNC(=O)c4ccc(Cl)cc4)ccn3n2)cc1C	14µM*
CCc1noc(-c2nc(-c3ccc4c(c3)OCO4)no2)n1	i
COC(=O)c1cnc(NC(=O)Cc2ccc(-c3ccccc3)cc2)s1	i
Cc1ccc(C(=O)N(Cc2ccncc2)C2CC2)cc1	i
COc1ccc(-c2cc3c(cn2)CN(Cc2ccncc2)CCN3)cc1	35µM*
Cc1ccc(C(=O)N2CCN(c3nnc4cccc(C)n34)CC2)cc1C	25µM*
CC(C)(CC(=O)O)CC(=O)Nc1ccccc1C(C)(C)C	i
N#Cc1nc(-c2ccc(S(=O)(=O)N3CCCCCC3)cc2)oc1N1CCOCC1	i
COc1ccc2ccccc2c1CNC(=O)CC1C(=O)NCCN1CC(C)(C)C (centres undefined)	i
Fc1cccc(NC(=S)NCCc2c[nH]c3ccccc23)c1	i
CC(CNC(=O)NCc1ccco1)N1CCOCC1 (centres undefined)	i
Cc1ccccc1-c1onc(C)c1C(=O)NCc1cc(F)cc(F)c1	i
FC(F)(F)c1cccc(-c2noc(-c3ccc(Br)cc3)n2)c1	i
CC1=C[C@@H](CNc2ccccn2)[C@H](C(C)C)C[C@H]1Cc1nnc(-c2cncn2C)o1	35µM*
O=c1cc(-c2cccnc2)oc2c(NCCc3ccccn3)nccc12	i
COCC(=O)NC[C@@H]1C=C(C)[C@H](CC(=O)N2CCN(c3ccccn3)CC2)C[C@H]1C(C)C	32µM*
Cc1ccc(NC(=O)Nc2ccccc2)c(=O)n1CC(=O)N1CCN(c2ccccc2)CC1	28µM*
COc1c(F)cccc1C(=O)N1CCc2onc(-c3ccccc3F)c2C1	i
CC1(CCCCc2ccccc2)COc2ccc(C(=O)NCCc3cnc[nH]3)cc2N1 (centres undefined)	32µM*
SMILES	KDM5B inhibitor
O=C1NC(=O)/C(=C/c2c(OCc3ccc(C(=O)O)cc3)ccc3ccccc23)N1	i
COCCNc1ncc(-c2ccc([S+](C)(=O)[O-])cc2)c2c1OCC2	32µM*
CNC(=O)N1CCC2(CC1)CC(N1CCN(c3ccccn3)CC1)CCO2 (centres undefined)	i
Cc1ccc(CNC(=O)c2cnc3ccccc3n2)cc1	i
COc1ccc(-c2c(C)oc3cc(OC(=O)c4cccs4)ccc3c2=O)cc1	i
COc1ccc2cc(C(=O)N3CCN(c4cccc(C)c4)CC3)c(C)nc2c1	i
CN(c1ccccc1)c1ccc2c(n1)CN(CC(=O)N1CCCC1)C(=O)CO2	i
Cc1ccc2c(c1)N(CC(=O)c1c(C)n(C)c3ccccc13)C(=O)CO2	i
COc1ccc2[nH]c3c(c2c1)CCNC31CCN(C(C)C)CC1	22µM*
Cc1ccc(NC(=O)CCc2ncc(-c3ccccc3)o2)cc1	i
O=C(c1cnc(N2CCOCC2)c2ccccc12)N1CCN(Cc2ccccc2)CC1	i
CC1CCc2c(C(=O)Nc3cccc(Br)c3)csc2C1 (centres undefined)	i
O=C(NCc1cccnc1)c1ccc(-c2ccccc2)cc1	i
COc1cccc(S(=O)(=O)N2CCCN(S(=O)(=O)c3ccccc3)CCC(=O)NCC2)c1	i
O=C(CN1CCCCCC1)NCCc1c[nH]c2ccccc12	i
COc1cc(Cl)c(C)cc1-n1cc(C(=O)c2cc(C)ccc2O)cc(C#N)c1=O	i
CCN1CCN(Cc2ccccc2CNCc2cccc(C#N)c2)CC1	i
CCc1ccc(C(=O)Nc2cccc(-c3nnc4n3CCCC4)c2)cc1	i
CC(C)(C)OC(=O)NC(C)(CN)c1ccccn1 (centres undefined)	i
CCC(C)(CNC(=O)NCc1nc(C)cs1)N1CCOCC1 (centres undefined)	i
O=C(c1ccccc1)N1CCCC(c2nc(C3CCOCC3)no2)C1 (centres undefined)	i
CCc1cccc(NC(=O)N2CCc3c(c4cc(F)ccc4n3C)C2)c1	25µM*
COc1ccc(Nc2cnc3ccc(N(C)Cc4cccnc4)nn23)cc1OC	i
CC(C)Cn1c(-c2ccccc2)cnc1SC(C)C(=O)NC(N)=O (centres undefined)	i
